Assay results taken from the supplement of paper PMC13380429.

Tested on: Vero E6 infected with SARS-CoV-2
Assay: inhibition of SARS-CoV-2 cytopathic effect; higher = more antiviral protection, active = above 15
Conditions: 48 h

Measured: inhibition of SARS-CoV-2 cytopathic effect

Cc1cc(F)c(Nc2ncnc3cc(OCc4ccccc4)ccc23)cc1O
inactive: 1 nM -3.67% | 8.33 nM -0.24% | 100 nM -1.17% | 833.33 nM -2.03% | 10000 nM -1.32%

CN(C)CCN(Cc1ccccc1)c1ccccn1 [tripelennamine]
inactive: 1 nM 1.72% | 8.33 nM 2.84% | 100 nM 0.58% | 833.33 nM -0.69% | 10000 nM -1.94%

Cc1ccccc1/N=N/c1ccc(/N=N/c2c(O)ccc3ccccc23)c(C)c1 [sudan-IV]
inactive: 1 nM 8.71% | 8.33 nM -0.01% | 100 nM -4.36% | 833.33 nM -0.99% | 10000 nM -2.29%

COc1ccc(C2CNC(=O)NC2)cc1O[C@H]1C[C@@H]2CC[C@H]1C2 [atizoram]
inactive: 1 nM -0.64% | 8.33 nM 1.37% | 100 nM -0.71% | 833.33 nM -0.02% | 10000 nM -1.24%

CCn1cc(C(=O)O)c(=O)c2cc3c(cc21)OCO3 [oxolinic-acid]
inactive: 1 nM -1.5% | 8.33 nM 0.26% | 100 nM -1.8% | 833.33 nM -0.9% | 10000 nM -3.06%

NC(=O)N1CCC(CC(=O)N2CCC([C@H]3c4ncc(Br)cc4CCc4cc(Cl)cc(Br)c43)CC2)CC1 [lonafarnib]
inactive: 1 nM -0.44% | 8.33 nM 0.33% | 100 nM 1.55% | 833.33 nM 11.2% | 10000 nM 12.3%

C[C@H]1CC[C@H](n2c3cnccc3c3cnc(Nc4ccc5c(n4)CCN(C(=O)CO)C5)nc32)CC1
inactive: 1 nM -2.38% | 8.33 nM -0.1% | 100 nM -1.1% | 833.33 nM -0.44% | 10000 nM -5.03%

CC(C)(C)NCC(O)COc1cccc2[nH]c(=O)[nH]c12 (stereo not given)
inactive: 1 nM -0.75% | 8.33 nM -0.25% | 100 nM -0.12% | 833.33 nM -0.11% | 10000 nM -0.04%

NC(=O)C(c1ccccc1)(c1ccccc1)[C@@H]1CCN(CCc2ccc3c(c2)CCO3)C1 [darifenacin]
inactive: 1 nM -1.18% | 8.33 nM 0.61% | 100 nM 2.83% | 833.33 nM 0.42% | 10000 nM -5.65%

Cc1cc(Cn2cnc3c2C[C@@H](C(=O)O)N(C(=O)C(c2ccccc2)c2ccccc2)C3)ccc1N(C)C
inactive: 1 nM -2.45% | 8.33 nM -1.75% | 100 nM -3.61% | 833.33 nM -1.45% | 10000 nM 0.19%

COCC(=O)Nc1c(I)c(C(=O)NCC(O)CO)c(I)c(C(=O)N(C)CC(O)CO)c1I (stereo not given) [iopromide]
inactive: 1 nM -2.42% | 8.33 nM -1.91% | 100 nM -0.01% | 833.33 nM -0.15% | 10000 nM 0.66%

OC[C@H]1O[C@@H](n2cnc3c(NC4CCCC4)nc(Cl)nc32)[C@H](O)[C@@H]1O [2-chloro-N6-cyclopentyladenosine]
inactive: 1 nM -3.44% | 8.33 nM 0.41% | 100 nM 2.9% | 833.33 nM 2.35% | 10000 nM -0.77%

FC(F)(F)C(F)(F)C(F)(F)C(F)(F)C(F)(F)C(F)(F)C(F)(F)C(F)(F)Br [perflubron]
inactive: 1 nM -0.32% | 8.33 nM 1.61% | 100 nM 1.51% | 833.33 nM -1.6% | 10000 nM 0.45%

CN[C@H](C(=O)N[C@H](C(=O)N(C)[C@H](/C=C(\C)C(=O)O)C(C)C)C(C)(C)C)C(C)(C)c1ccccc1 [taltobulin]
inactive: 1 nM -0.53% | 8.33 nM -1.55% | 100 nM -0.97% | 833.33 nM -1.63% | 10000 nM -1.03%

O=c1ccc2cc3ccoc3cc2o1 [psoralen]
inactive: 1 nM -1.78% | 8.33 nM 1.39% | 100 nM 1.55% | 833.33 nM 0.22% | 10000 nM -0.41%

Cc1ccc(-n2sc(=O)n(Cc3ccc(F)cc3)c2=O)cc1
inactive: 1 nM 1.81% | 8.33 nM -0.78% | 100 nM 0.17% | 833.33 nM -0.22% | 10000 nM -3.39%

CCN(CC)C(=O)N[C@H]1C=C2c3cccc4[nH]cc(c34)C[C@H]2N(C)C1 [lisuride]
inactive: 1 nM -0.02% | 8.33 nM 2.67% | 100 nM 0.39% | 833.33 nM 7.27% | 10000 nM -0.37%

N=C(N)NC(=N)NCCc1ccccc1 [phenformin]
inactive: 1 nM -3.22% | 8.33 nM 0.38% | 100 nM -2.7% | 833.33 nM -2.58% | 10000 nM -5.63%

Cc1ccc(-c2ncn(-c3ccc(Nc4nccc(-c5cccc(N6CCOCC6)c5)n4)cc3)n2)cn1
inactive: 1 nM -4.9% | 8.33 nM -4.6% | 100 nM -3.08% | 833.33 nM -5.23% | 10000 nM -2.89%

NS(=O)(=O)c1nn2cc(-c3ccccc3)nc2s1
inactive: 1 nM 8.11% | 8.33 nM 1.76% | 100 nM 0.85% | 833.33 nM 0.07% | 10000 nM 0.7%

Nc1ccc2ncnc(NCCc3ccc(Oc4ccccc4)cc3)c2c1
inactive: 1 nM -1.24% | 8.33 nM 1.54% | 100 nM -1.53% | 833.33 nM 0.25% | 10000 nM -4.62%

O=C1NC(=O)[C@@]2(CCOc3ccc(F)cc32)N1 [sorbinil]
inactive: 1 nM -0.44% | 8.33 nM -2.13% | 100 nM -2.63% | 833.33 nM -0.6% | 10000 nM -0.07%

CC(=O)Nc1cccc2c1c(Sc1ccc(Cl)cc1)c(C)n2CC(=O)O
inactive: 1 nM -2.31% | 8.33 nM -3.4% | 100 nM -2.21% | 833.33 nM -0.59% | 10000 nM -0.66%

O=C(O)c1ccc2c(c1)nc(Nc1cccc(Cl)c1)c1ccncc12
inactive: 1 nM -2.63% | 8.33 nM 0.18% | 100 nM -2.24% | 833.33 nM 0.52% | 10000 nM -1.33%

C[C@H]1NCc2cc(-c3ccc4c(=O)c(C(=O)O)cn(C5CC5)c4c3OC(F)F)ccc21 [garenoxacin]
inactive: 1 nM -4.16% | 8.33 nM -1.9% | 100 nM 1.67% | 833.33 nM 3.28% | 10000 nM 1.04%

CO[C@H]1/C=C/O[C@@]2(C)Oc3c(C)c(O)c4c(O)c(c(/C=N/N5CCN(C6CCCC6)CC5)c(O)c4c3C2=O)NC(=O)/C(C)=C\C=C\[C@H](C)[C@H](O)[C@@H](C)[C@@H](O)[C@@H](C)[C@H](OC(C)=O)[C@@H]1C [rifapentine]
inactive: 1 nM -8.98% | 8.33 nM -0.78% | 100 nM -1.42% | 833.33 nM 1.06% | 10000 nM 1.47%

CC[N+](CC)(CC)CC(=O)Nc1c(C)cccc1C
inactive: 1 nM -1.18% | 8.33 nM -2.04% | 100 nM 0.02% | 833.33 nM 0.8% | 10000 nM -0.17%

C[C@H]1C[C@H]2[C@@H]3CCC4=CC(=O)C=C[C@]4(C)[C@@]3(Cl)[C@@H](O)C[C@]2(C)[C@@]1(O)C(=O)CO [beclomethasone]
inactive: 1 nM -6.12% | 8.33 nM -1.77% | 100 nM 0.28% | 833.33 nM -4.99% | 10000 nM -2.5%

COc1ccc2c(c1OC)C(=O)O[C@@H]2[C@H]1c2c(cc3c(c2OC)OCO3)CCN1C [noscapine]
inactive: 1 nM -3% | 8.33 nM 0.3% | 100 nM -0.27% | 833.33 nM -0.71% | 10000 nM -2.79%

CCNC(=O)[C@H]1O[C@@H](n2cnc3c(N)ncnc32)[C@H](O)[C@@H]1O
inactive: 1 nM 3.12% | 8.33 nM 1.83% | 100 nM -2.78% | 833.33 nM -3.3% | 10000 nM -1.61%

C[C@]12C=CC(=O)C=C1CC[C@@H]1[C@@H]2C(=O)C[C@@]2(C)[C@H]1CC[C@]2(O)C(=O)CO [prednisone]
inactive: 1 nM -1.14% | 8.33 nM -0.26% | 100 nM -3.03% | 833.33 nM -1.05% | 10000 nM 1.02%

O=c1cc(-c2ccccc2)oc2cc(O)c(O)c(O)c12 [baicalein]
inactive: 1 nM 1.61% | 8.33 nM 3.69% | 100 nM -0.24% | 833.33 nM -2.55% | 10000 nM -5.11%

COc1cccc(/C=N/N=C/c2cccc(OC)c2)c1
inactive: 1 nM -0.08% | 8.33 nM 2.48% | 100 nM -2.17% | 833.33 nM -0.34% | 10000 nM 0.47%

CNC(=O)[C@@H](Cc1ccccc1)N(C)C(=O)[C@@H](Cc1ccc2ccccc2c1)N(C)C(=O)/C=C/CC(C)(C)N [tabimorelin]
inactive: 1 nM 0.97% | 8.33 nM -0.49% | 100 nM -1.39% | 833.33 nM 2.19% | 10000 nM 0.56%

Clc1ccc2nsnc2c1NC1=NCCN1 [tizanidine]
inactive: 1 nM 2.21% | 8.33 nM 4.56% | 100 nM 1.5% | 833.33 nM 2.93% | 10000 nM 0.03%

CCCC[N+]1(C)[C@@H]2C[C@@H](OC(=O)[C@H](CO)c3ccccc3)C[C@H]1[C@@H]1O[C@@H]12 (stereo not given in full) [butylscopolamine-bromide]
inactive: 1 nM -2.47% | 8.33 nM -2.18% | 100 nM -2.19% | 833.33 nM 0.56% | 10000 nM -1.1%

COc1cc2ncnc(Nc3cccc(Cl)c3)c2cc1OC [tyrphostin-AG-1478]
active: 10000 nM 17.9%
inactive: 1 nM -0.71% | 8.33 nM -1% | 100 nM -7.3% | 833.33 nM -11.1%

CCn1nc(C2CCN(C(=O)CCO)CC2)nc1-c1cnc(N)c(-c2nnc(C(C)(C)C)o2)n1
inactive: 1 nM -2.84% | 8.33 nM 1.6% | 100 nM 1.87% | 833.33 nM -2.41% | 10000 nM -1.94%
